Experimental findings from PubChem BioAssay (NCATS) are described below.

Records with an inconclusive call do not appear. Entries that show only a call come without a potency. Activity calls are given as the source filed them. Calls follow the shape of the dose curve; as a rule, active = well fitted curve in the direction sought with a large enough effect; inconclusive = small, poorly fitted or top-dose-only effect, or another doubt; inactive = no such curve, though single readings can be large; an effect the other way counts as inactive or inconclusive.

For assay [1], the target named is Aldehyde dehydrogenase, mitochondrial (Homo sapiens) (UniProt P05091). As to the kind of experiment: qHTS for Inhibitors of the Aldehyde Dehydrogenase Family (ALDH2) Primary screen (AID 2061308). Also: nearly all actives have a fitted effect of over 55% in size.
For assay [2], the target named is Retinaldehyde dehydrogenase 3 (Homo sapiens) (UniProt P47895). As to the kind of experiment: qHTS for Inhibitors of the Aldehyde Dehydrogenase Family (ALDH1A3) Primary screen (AID 2061315). (qHTS replaces the single test concentration by a dilution series.)

`NC(=O)c1cccc(-c2noc(-c3ccccc3F)n2)c1`: the Potency result in assay [1] and in assay [2] was “inactive” in each case.

Consider `Cc1nc(NCc2ccccc2)c2nc(-c3ccccc3)n(CCN3CCCCC3)c2n1`, for which the Potency entry in assay [1] and in assay [2] was “inactive” throughout.

Turning to `O=C(OCC#CCSc1nnc(-c2cccc3ccccc23)o1)c1ccc(F)cc1`, the Potency result in assay [1] and in assay [2] was “inactive” throughout.

Regarding `COc1ccc(NC(=O)c2[nH]c(C)c(C(C)=O)c2C)cc1[S+](=O)([O-])Nc1ccccc1C#N`, the Potency result in assay [1] and in assay [2] was “inactive” in each case.

Take `O=C(OCC#CCSc1nnc(-c2cccc3ccccc23)o1)c1ccc(C(F)(F)F)cc1`: the Potency result in assay [1] and in assay [2] was “inactive” each time.

`Cc1cccc(-n2cnc3cc(C(=O)N4CCCC(C(C)C)C4)ccc32)c1` (stereo unspecified): the Potency result in assay [1] and in assay [2] was “inactive” each time.

Take `O=C(O)c1ccc2c(c1)C(=O)N([C@H](Cc1ccc(O)cc1)C(=O)O)C2=O`: the Potency entry in assay [1] and in assay [2] was “inactive” each time.

For `CC(=O)OC1CC2C3(C)CCC(OC(=O)CC(=O)O)C(C)(C)C3CCC2(C)C2(C)CCC(C3(C)CCC(=O)O3)C12` (stereo unspecified), the Potency result in assay [1] and in assay [2] was “inactive” each time.

On to `O=C(NCc1ccc(F)cc1)n1cc(P(=S)(c2ccccc2)c2ccccc2)c2ccccc21`, for which the Potency entry in assay [1] and in assay [2] was “inactive” throughout.

`O=C(Nc1ccc(-c2nc3ccccc3[nH]2)cc1)c1ccc2cc[nH]c2c1`: the Potency result in assay [1] and in assay [2] was “inactive” each time.

On to `N#CN1CCC(NS(=O)(=O)c2cccc(F)c2)C1` (stereo unspecified), for which the Potency result in assay [1] and in assay [2] was “inactive” in each case.

For `C/C=C\C1=CCCC1Nc1ncnc2ccc(-c3c(C)noc3C)cc12` (stereo unspecified), the Potency result in assay [1] and in assay [2] was “inactive” throughout.

As for `O=C1CCCC2=C1C(c1[nH]ncc1Cl)N=C(Nc1ccccc1)N2` (stereo unspecified), the Potency result in assay [1] and in assay [2] was “inactive” each time.

Take `COc1ccc(C2Nc3ccccc3C(=O)N2Cc2ccccc2)cc1COc1c(C)cccc1C` (stereo unspecified): the Potency entry in assay [1] and in assay [2] was “inactive” throughout.

As for `CC(C)c1ccccc1-c1ncc(N(C)C)c(NCc2ccc(-c3cccnc3)cc2)n1`, the Potency result in assay [1] and in assay [2] was “inactive” each time.

For `CCOc1ccc(CCNC(=O)c2cc3ccccc3n2Cc2cc(C)cc(C)n2)cc1OCC`, the Potency result in assay [1] and in assay [2] was “inactive” throughout.

As to `CC1=CC2/C=C(\C)CCC(O)C/C=C/C(=O)OC23C(=O)NC(CC(C)C)C3C1C` (stereo unspecified), the Potency entry in assay [1] and in assay [2] was “inactive” each time.

On to `Cc1cc(C)n2ncc(C(=O)N3CCCC3)c2n1`, for which the Potency entry in assay [1] and in assay [2] was “inactive” each time.

On to `Cc1cc(C)nc(NC(=S)N2CCN(c3nc(C)cnc3C)CC2)c1`, for which the Potency entry in assay [1] and in assay [2] was “inactive” in each case.

Regarding `Cc1cccc(NS(=O)(=O)c2ccc3c(c2)CCC(=O)N3)c1`, the Potency entry in assay [1] and in assay [2] was “inactive” in each case.

`CC(C)c1nc2c(cnn2C)c(=O)n1N`: the Potency result in assay [1] and in assay [2] was “inactive” each time.

Regarding `CN(Cc1ccc(-c2ccccc2)cc1)c1nc(-c2ccccc2C(F)(F)F)nc2ccccc12`, the Potency result in assay [1] and in assay [2] was “inactive” each time.

`Cc1nc(C(C)N(C)c2ncnc3ccc(-c4ccc5c(c4)OCO5)cc23)cs1` (stereo unspecified): the Potency result in assay [1] and in assay [2] was “inactive” in each case.

`Cc1nc(C)c(-c2ccc3ncnc(N(C)Cc4sccc4C)c3c2)s1`: the Potency entry in assay [1] and in assay [2] was “inactive” throughout.

As to `Cc1cc(C)c(S(=O)(=O)Nc2cccc3cccnc23)c(C)c1`, the Potency entry in assay [1] and in assay [2] was “inactive” in each case.

`O=C(Nc1ccc(S(=O)(=O)Nc2nccs2)cc1)c1ccncc1`: the Potency result in assay [1] and in assay [2] was “inactive” in each case.

With `C[C@H]1CN(S(=O)(=O)c2c(F)cccc2F)CCN1S(=O)(=O)c1ccc2c(c1)OCCO2`, the Potency entry in assay [1] and in assay [2] was “inactive” throughout.

With `Cc1cc(C)nc(NC(=S)N2CCN(c3ccc(C(=O)O)cc3)CC2)c1`, the Potency result in assay [1] and in assay [2] was “inactive” each time.

Turning to `COC(=O)c1cc2c(s1)c1cnn(Cc3ccccc3F)c(=O)c1n2C`, the Potency entry in assay [1] and in assay [2] was “inactive” throughout.

For the compound `Cc1cccc(CNc2ccnc(-c3ccccc3C)n2)c1`, the Potency entry in assay [1] and in assay [2] was “inactive” throughout.

With `FC(F)(F)c1cc(-c2ccc(CNc3nc(C4CCCC4)nc4ccccc34)cc2)ccn1`, the Potency entry in assay [1] and in assay [2] was “inactive” throughout.

Consider `N#Cc1ccc(-c2csc(N3CCC(C(N)=O)CC3)n2)cc1`, for which the Potency result in assay [1] and in assay [2] was “inactive” each time.

For the compound `CCCN(C)c1ncnc2ccc(-c3ccc4c(c3)OCO4)cc12`, the Potency result in assay [1] and in assay [2] was “inactive” each time.

In the case of `Cc1ccc(NC(=O)c2cnn3c(-c4ccccc4)cc(C)nc23)cc1`, the Potency entry in assay [1] and in assay [2] was “inactive” in each case.

With `Cc1cc(-c2nnc3n2CCCCCC3)c(C)n1-c1ccccc1`, the Potency result in assay [1] and in assay [2] was “inactive” in each case.

On to `CC(=O)Nc1sc2c(c1-c1ccc(C(N)=O)cc1)CCNC2`, for which the Potency entry in assay [1] and in assay [2] was “inactive” each time.

On to `Cc1nc(N2CCOCC2)c2nc(-c3ccccc3)n(CCCN3CCOCC3)c2n1`, for which the Potency entry in assay [1] and in assay [2] was “inactive” throughout.

`O=S(=O)(Nc1nccs1)c1ccc(Nc2nc(-c3ccccc3)cs2)cc1`: the Potency result in assay [1] and in assay [2] was “inactive” each time.

Take `Cc1nc(CSc2ncnc3ccc(-c4ccc5c(c4)OCO5)cc23)cs1`: the Potency result in assay [1] and in assay [2] was “inactive” throughout.

`CCN1CCN(c2cccc(Nc3nn4c(=O)c5ccccc5nc4s3)c2)CC1`: the Potency entry in assay [1] and in assay [2] was “inactive” each time.

On to `COc1ccc(C2Nc3ccccc3C(=O)N2CCO)cc1COc1c(C)cc(NC(C)=O)cc1C` (stereo unspecified), for which the Potency result in assay [1] and in assay [2] was “inactive” each time.

For `CCOC(=O)C1CCC(C(=O)Nc2ccc([S+](=O)([O-])Nc3nccs3)cc2)CC1` (stereo unspecified), the Potency result in assay [1] and in assay [2] was “inactive” throughout.

With `O=[S+]([O-])(Nc1ccccc1)c1ccc(NCc2ccc(Cl)cc2O)cc1`, the Potency entry in assay [1] and in assay [2] was “inactive” in each case.
